Results taken from PubChem BioAssay (Tox21).
Where “and” joins values, the source holds several entries; their conditions need not be identical. Equal values may be shown once. Records with an inconclusive call do not appear. Entries that show only a call come without a potency. Some structures have more than one record in an assay (separate samples or runs), and their calls can disagree. Calls of active or inactive are those of the source. The call rests on the fitted dose curve; in most records, active means well fitted curve in the direction sought with a large enough effect in the repeat runs; inconclusive means weak or mixed curves; inactive means no such curve, though single readings can be large; an effect the other way counts as inactive or inconclusive.

How the values were obtained:
[1] = qHTS RealTime-Glo MT Cell Viability Assay in HEK293 cells - 16 hour (AID 1224872); further: nearly all actives have a fitted effect of over 50% in size; further: potency means the concentration at half of the fitted maximal effect
Summary of the method: (§1)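 Assay medium contained NanoLuc luciferase plus cell-permeant prosubstrate, added with HEK293 cells at 600 cells/well. After 5 h at 37 C/5% CO2 compounds were added; plates stayed at 37 C for 40 h with serial luminescence reads.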

[2] = qHTS RealTime-Glo MT Cell Viability Assay in HepG2 cells - 8 hour (AID 1224873); further: nearly all actives have a fitted effect of over 55% in size; further: potency means the concentration at half of the fitted maximal effect
Summary of the method: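 Real-time viability: cells seeded at 600 per well together with NanoLuc and cell-permeant prosubstrate, compounds added after 5 h incubation. Luminescence tracked at 0, 8, 16, 24, 32 and 40 h of exposure.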

[3] = qHTS RealTime-Glo MT Cell Viability Assay in HEK293 cells - 40 hour (AID 1224874); settings: RealTime-Glo luminescence; max response: stronger effect = lower value; further: nearly all actives have a fitted effect of over 50% in size; further: potency means the concentration at half of the fitted maximal effect
Summary of the method: (§2)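 600 HEK293 cells per well, dispensed already mixed with RealTime-Glo MT reagents. Compound dosing came 5 h later. The same wells were read for luminescence at 0, 8, 16, 24, 32 and 40 h of exposure at 37 C.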

[4] = A CellTox Green Cytotoxicity Assay to monitor cytotoxicity in HEK293 cells - 24 hour (AID 1224875); further: nearly all actives have a fitted effect of over 45% in size; further: potency means the concentration at half of the fitted maximal effect
Summary of the method: (§3)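 Dead-cell fluorescence measured kinetically: asymmetric cyanine dye, HEK293, 600 cells/well, 5 h settle, 23 nL cpd/DMSO, 37 C, reads 0–40 h every 8 h.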

[5] = A CellTox Green Cytotoxicity Assay to monitor cytotoxicity in HepG2 cells - 16 hour (AID 1224876); further: nearly all actives have a fitted effect of over 45% in size; further: potency means the concentration at half of the fitted maximal effect
Summary of the method: (§4)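 First, HepG2 cells (600/well) mixed with reagent were plated; second, after 5 h at 37 C they received compounds via pintool; third, fluorescence was measured at 0 h through 40 h at 8 h intervals.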

[6] = qHTS RealTime-Glo MT Cell Viability Assay in HepG2 cells - 32 hour (AID 1224877); further: nearly all actives have a fitted effect of over 55% in size; further: potency means the concentration at half of the fitted maximal effect
Summary of the method: (§5)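 qHTS, HepG2, 600 cells/well, RealTime-Glo (NanoLuc + prosubstrate) added with cells; 5 h preincubation; DMSO compound addition; 37 C; luminescence at 0/8/16/24/32/40 h.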

[7] = A CellTox Green Cytotoxicity Assay to monitor cytotoxicity in HepG2 cells - 24 hour (AID 1224878); further: nearly all actives have a fitted effect of over 45% in size; further: potency means the concentration at half of the fitted maximal effect
Summary of the method: as §4

[8] = A CellTox Green Cytotoxicity Assay to monitor cytotoxicity in HepG2 cells - 40 hour (AID 1224879); further: nearly all actives have a fitted effect of over 40% in size; further: potency means the concentration at half of the fitted maximal effect
Summary of the method: as §4

[9] = qHTS RealTime-Glo MT Cell Viability Assay in HEK293 cells - 0 hour (AID 1224880); further: top concentration of the series differs between compounds; nearly all actives have a fitted effect of over 45% in size
Summary of the method: as §2

[10] = A CellTox Green Cytotoxicity Assay to monitor cytotoxicity in HEK293 cells - 32 hour (AID 1224881); further: nearly all actives have a fitted effect of over 40% in size; further: potency means the concentration at half of the fitted maximal effect
Summary of the method: as §3

[11] = A CellTox Green Cytotoxicity Assay to monitor cytotoxicity in HepG2 cells - 0 hour (AID 1224882); further: nearly all actives have a fitted effect of over 35% in size
Summary of the method: as §4

[12] = A CellTox Green Cytotoxicity Assay to monitor cytotoxicity in HEK293 cells - 8 hour (AID 1224884); further: nearly all actives have a fitted effect of over 35% in size; further: potency means the concentration at half of the fitted maximal effect
Summary of the method: as §3

[13] = qHTS RealTime-Glo MT Cell Viability Assay in HepG2 cells - 16 hour (AID 1224885); further: nearly all actives have a fitted effect of over 50% in size; further: potency means the concentration at half of the fitted maximal effect
Summary of the method: as §5

[14] = qHTS RealTime-Glo MT Cell Viability Assay in HEK293 cells - 24 hour (AID 1224886); further: nearly all actives have a fitted effect of over 50% in size; further: potency means the concentration at half of the fitted maximal effect
Summary of the method: as §1

[15] = qHTS RealTime-Glo MT Cell Viability Assay in HEK293 cells - 8 hour (AID 1224887); further: nearly all actives have a fitted effect of over 50% in size; further: potency means the concentration at half of the fitted maximal effect
Summary of the method: as §2

[16] = A CellTox Green Cytotoxicity Assay to monitor cytotoxicity in HEK293 cells - 16 hour (AID 1224888); further: nearly all actives have a fitted effect of over 35% in size; further: potency means the concentration at half of the fitted maximal effect
Summary of the method: as §3

[17] = A CellTox Green Cytotoxicity Assay to monitor cytotoxicity in HepG2 cells - 8 hour (AID 1224890); further: nearly all actives have a fitted effect of over 45% in size; further: potency means the concentration at half of the fitted maximal effect
Summary of the method: as §4

[18] = qHTS assay to identify small molecule antagonists of the estrogen receptor alpha (ER-alpha) signaling pathway using the BG1 cell line in the presence of 0.1 nM 17-beta-estradiol - cell viability counter screen (AID 1259241); further: nearly all actives have a fitted effect of over 40% in size; further: potency means the concentration at half of the fitted maximal effect
Summary of the method: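 VM7Luc4E2, 4,000 cells/well, phenol red-free medium + 10% charcoal-stripped FBS; 24 hr plating; cpd + 0.1 nM E2 final, 22 hr 37C/5% CO2; CellTiter-Fluor 30 min, fluorescence.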

[19] = A CellTox Green Cytotoxicity Assay to monitor cytotoxicity in HepG2 cells - 32 hour (AID 1224883); further: nearly all actives have a fitted effect of over 50% in size; further: potency means the concentration at half of the fitted maximal effect
Summary of the method: as §4

[20] = qHTS RealTime-Glo MT Cell Viability Assay in HepG2 cells - 0 hour (AID 1224889); further: nearly all actives have a fitted effect of over 50% in size; further: potency means the concentration at half of the fitted maximal effect
Summary of the method: as §5

NC1CCCCC1
Potency [1]: inactive | Potency [2]: inactive | max response [3]: 1.81% (inactive) [middle of 4 runs] | Potency [4]: inactive | Potency [5]: inactive | Potency [6]: inactive | Potency [7]: inactive | Potency [8]: inactive | Potency [9]: inactive | Potency [10]: inactive | Potency [11]: inactive | Potency [12]: inactive | Potency [13]: inactive | Potency [14]: inactive | Potency [15]: inactive | Potency [16]: inactive | Potency [17]: inactive | Potency [18]: inactive

CC(C)C(=O)Nc1ccc([N+](=O)[O-])c(C(F)(F)F)c1
Potency [1]: 20 µM (active) and 19.5 µM (active) and 10.7 µM (active) | Potency [2]: inactive | Potency [3]: 11.3 µM (active) and 21.9 µM (active) and 9.52 µM (active) | Potency [4]: inactive | Potency [6]: inactive | Potency [7]: inactive | Potency [8]: inactive | Potency [9]: inactive | Potency [10]: inactive | Potency [11]: inactive | Potency [19]: inactive | Potency [12]: inactive | Potency [13]: inactive | Potency [14]: 17.9 µM (active) and 21.9 µM (active) and 10.7 µM (active) | Potency [15]: 22.5 µM (active) and 21.9 µM (active) and 9.52 µM (active) | Potency [16]: inactive | Potency [17]: inactive | Potency [18]: inactive

CCCCCCCCCCCC[N+](C)(C)Cc1ccccc1
Potency [1]: 24.1 µM (active) and 23.8 µM (active) and 8.49 µM (active) | Potency [2]: 48 µM (active) and 53.2 µM (active) and 26.8 µM (active) | Potency [3]: 1.91 µM (active) and 2.12 µM (active) and 1.9 µM (active) | Potency [4]: 42.8 µM (active) and 47.4 µM (active) and 23.9 µM (active) | Potency [5]: 21.5 µM (active) and 26.7 µM (active) and 19 µM (active) | Potency [6]: 9.58 µM (active) and 18.9 µM (active) and 6.74 µM (active) | Potency [7]: 19.1 µM (active) and 23.8 µM (active) and 10.7 µM (active) | Potency [8]: 13.5 µM (active) and 18.9 µM (active) and 8.49 µM (active) | Potency [9]: inactive | Potency [10]: 38.1 µM (active) and 29.9 µM (active) and 23.9 µM (active) | Potency [11]: inactive | Potency [12]: 59.7 µM (active) | Potency [13]: 21.5 µM (active) and 23.8 µM (active) and 12 µM (active) | Potency [14]: 4.28 µM (active) and 4.23 µM (active) and 3.01 µM (active) | Potency [15]: 53.9 µM (active) and 59.7 µM (active) | Potency [16]: 48 µM (active) and 53.2 µM (active) and 26.8 µM (active) | Potency [17]: 53.9 µM (active) and 47.4 µM (active) and 23.9 µM (active) | Potency [18]: inactive

Cc1cccc(C)c1
Potency [1]: inactive | Potency [2]: inactive | max response [3]: -11.1% (inactive) and -3.52% (inactive) and 0.116% (inactive) | Potency [4]: inactive | Potency [6]: inactive | Potency [7]: inactive | Potency [8]: inactive | Potency [9]: inactive | Potency [10]: inactive | Potency [11]: inactive | Potency [19]: inactive | Potency [12]: inactive | Potency [13]: inactive | Potency [14]: inactive | Potency [15]: inactive | Potency [16]: inactive | Potency [17]: inactive | Potency [18]: inactive

CCOC(N)=O
Potency [1]: inactive | Potency [2]: inactive | max response [3]: 6.85% (inactive) and 12.6% (inactive) and -3.78% (inactive) | Potency [4]: inactive | Potency [5]: inactive | Potency [6]: inactive | Potency [7]: inactive | Potency [8]: inactive | Potency [9]: inactive | Potency [10]: inactive | Potency [11]: inactive | Potency [12]: inactive | Potency [13]: inactive | Potency [14]: inactive | Potency [15]: inactive | Potency [16]: inactive | Potency [17]: inactive | Potency [18]: inactive

CN(C)CCOC(C)(c1ccccc1)c1ccccn1 (configuration not stated)
Potency [1]: inactive | Potency [2]: inactive | max response [3]: 2.62% (inactive) and -0.138% (inactive) and 6.89% (inactive) | Potency [4]: inactive | Potency [6]: inactive | Potency [7]: inactive | Potency [8]: inactive | Potency [9]: inactive | Potency [10]: inactive | Potency [11]: inactive | Potency [12]: inactive | Potency [13]: inactive | Potency [14]: inactive | Potency [15]: inactive | Potency [16]: inactive | Potency [20]: inactive | Potency [17]: inactive | Potency [18]: inactive

F[B-](F)(F)F
Potency [1]: inactive | Potency [2]: inactive | max response [3]: 7.4% (inactive) and 8.65% (inactive) and 0.515% (inactive) | Potency [4]: inactive | Potency [6]: inactive | Potency [7]: inactive | Potency [8]: inactive and 39.5 µM (active) | Potency [9]: inactive | Potency [10]: inactive | Potency [11]: inactive | Potency [12]: inactive | Potency [13]: inactive | Potency [14]: inactive | Potency [15]: inactive | Potency [16]: inactive | Potency [17]: inactive | Potency [18]: inactive

CC1(C)O[C@@H]2C[C@H]3[C@@H]4CCC5=CC(=O)C=C[C@]5(C)[C@@]4(F)[C@@H](O)C[C@]3(C)[C@]2(C(=O)CO)O1
Potency [1]: inactive | Potency [2]: inactive | max response [3]: -22.1% (inactive) and -11.6% (inactive) and -2.14% (inactive) | Potency [6]: inactive | Potency [7]: inactive | Potency [8]: inactive | Potency [9]: inactive | Potency [10]: inactive and 9.52 µM (active) | Potency [11]: inactive | Potency [19]: inactive | Potency [12]: inactive and 9.52 µM (active) | Potency [13]: inactive | Potency [14]: inactive | Potency [15]: inactive | Potency [20]: 22 µM (active) and 12.3 µM (active) | Potency [17]: inactive | Potency [18]: inactive

COc1ccc2cc(S(=O)(=O)N[C@H](CC(=O)N[C@H](Cc3ccc(CN4[C@H](C)CCC[C@@H]4C)cc3)C(=O)N(C)C(C)C)c3ccc4c(c3)OCO4)ccc2c1
Potency [1]: 46.3 µM (active) | Potency [2]: 52 µM (active) | Potency [3]: 26.1 µM (active) | Potency [6]: 52 µM (active) | Potency [7]: 52 µM (active) | Potency [8]: 52 µM (active) | Potency [9]: inactive | Potency [10]: 52 µM (active) | Potency [11]: inactive | Potency [19]: 52 µM (active) | Potency [13]: 52 µM (active) | Potency [14]: 41.3 µM (active) | Potency [15]: 46.3 µM (active) | Potency [18]: 29 µM (active)

O=C1NC(=O)C(c2ccccc2)(c2ccccc2)N1
Potency [1]: inactive | Potency [2]: inactive | max response [3]: -30.3% (inactive) and -21% (inactive) | Potency [6]: inactive | Potency [7]: inactive and 23.9 µM (active) | Potency [8]: inactive and 23.9 µM (active) | Potency [9]: inactive | Potency [10]: inactive and 19 µM (active) | Potency [11]: inactive | Potency [12]: inactive and 21.3 µM (active) | Potency [13]: inactive | Potency [14]: inactive | Potency [15]: inactive | Potency [17]: inactive and 23.9 µM (active) | Potency [18]: inactive

Nc1c(N=Nc2ccc(-c3ccc(N=Nc4cc(S(=O)(=O)O)c5ccccc5c4N)cc3)cc2)cc(S(=O)(=O)O)c2ccccc12
Potency [1]: 38.9 µM (active) | Potency [2]: 38.9 µM (active) | Potency [4]: inactive | Potency [5]: inactive | Potency [6]: 48.9 µM (active) | Potency [7]: inactive | Potency [8]: inactive | Potency [10]: inactive | Potency [11]: inactive | Potency [19]: inactive | Potency [12]: inactive | Potency [14]: 43.6 µM (active) | Potency [15]: 24.5 µM (active) | Potency [16]: inactive | Potency [17]: inactive | Potency [18]: 12.2 µM (active)
